Measured values taken from PubChem BioAssay (NCATS).
The source made the active and inactive calls. Calls follow the shape of the dose curve; as a rule, active = well fitted curve in the direction sought with a large enough effect; inconclusive = small, poorly fitted or top-dose-only effect, or effect the other way, or another doubt; inactive = no such curve, though single readings can be large or run the other way.

Experiment: qHTS for inhibitors of adenylyl cyclases using a fission yeast platform: a pilot screen against the NCATS LOPAC library (AID 1347410)
Details: S. pombe CHP2027, fbp1-GFP fluorescence, 18 h, yeast expressing mammalian AC9 and human GNAS; series mostly up to 57.5 µM
Text: PI: Charles S. Hoffman Ph.D
Boston College, 140 Commonwealth Ave., Chestnut Hill, MA
Assay Development and Screening Technology Laboratory (ADST)
National Center for Advancing Translational Sciences (NCATS), Rockville, MD
National Institute of Health (NIH), Bethesda, Maryland
The fission yeast Schizosaccharomyces pombe uses a cAMP signaling pathway to link glucose-sensing to Protein Kinase A activity in order to regulate cell growth, sexual development, gluconeogenesis, and exit from stationary phase. Here, we describe the successful functional expression of all ten mammalian adenylyl cyclase (AC) genes, along with the human GNAS G-alpha gene in this organism. By measuring expression of a PKA-repressed fbp1-GFP reporter together with direct measurements of intracellular cAMP levels, one can detect both basal AC activity from all ten AC genes as well as GNAS-stimulated activity from eight of the nine transmembrane ACs (tmACs; AC2-AC9).
Further confirmation and validation of active compounds lead to the identification of diphenyleneiodonium chloride (DPI) as an inhibitor of basal AC activity. This fluorescence based fbp1-GFP-GNAS screening technology could facilitate the development of therapeutic compounds that target GNAS or the ACs, an area in which there is significant unmet need.
The gain-of-signal output is not substantially affected by cytotoxic compounds within the library.
Getz RA, et al., A fission yeast platform for heterologous expression of mammalian adenylyl cyclases and high throughput screening, Cellular Signaling, 2019, 60: 114-121. doi.org/10.1016/j.cellsig.2019.04.010.
PROTOCOL TABLE (as described by Inglese J, Shamu CE and Guy RK. 2007)
SEQUENCE No. (e.g., 1, 2, 3, etc.); […] (e.g., Cells, Incubation, Reagent, etc.); VALUE; DESCRIPTION.
1; Dispense growth medium; 2 uL; black, clear bottom, low base, 1536-well Aurora assay plate.
2; Compounds and control; 23 nL; Kalypsis pin tool (Wako USA) equipped with a 1536-well pin head to transfer to the assay plates.
3; Dispense yeast cells; 2 uL; CHP2027 cells.
4; Incubation; 18 hours (dark at 30C); Non-humidified microbial incubator.
5; Detector; 425V; Fluorescence; laser scanning cytometry.
NOTES (numbers refer to Sequence numbers above)
1. S. pombe growth medium EMM containing histidine, lysine, and uracil was initially dispensed into the assay plate to avoid yeast contamination using a Multidrop Combi dispenser (Thermo Fisher Scientific).
2. 10 mM stock solution of DPI (Sigma-Aldrich D2926) dissolved in DMSO was used as a 16-point dose response positive control, while 1.11 mM DPI stock solution was used as a single point max response positive control. Solvent DMSO was used as the negative control. Control DPI was transferred as a single-dose (column 3; rows 1-32; 1.11 mM stock), and multi-dose (column 4; rows 1-32; 10mM stock; 1:1.5 dilution; 16pnt titration) positive controls. Vehicle control DMSO was pinned into column 1-2, rows 1-32. Lopac compounds were pinned into columns 5-48 resulting to a final concentration range 57 µM to 78.4 nMControl DPI stock (10 mM) was prepared by dissolving 10 mg in 3.18 mL DMSO; while 1.11 mM DPI stock was prepared by mixing 100 uL of 10 mM DPI with 800 uL DMSO. To create the control plates, we initially start with a 384-well compound working plate. With a repeater pipette, (a.) 16 uL/well of 1.11 mM DPI was added to column 3; (b.) 16 uL/well of DMSO was added into rows 2-16 of column 4; (c.) 50 uL/well of DPI added to rows 1 and 2 of column 4; (d.) 32 uL serial dilution (two-thirds-fold) from rows 2 to 16 of column 4 with manual pipette. From the 384-well compound working plate, 7 uL of respective control compound was transferred to respective columns of the 1536-well compound plate using a multichannel pipette.
3. S. pombe CHP2027 (AC9-GNAS-PDE4D2) expressing fbp1-GFP cells were grown at 30C in EMM medium containing histidine, lysine, and uracil. […]
For `CN1CCc2cc(Cl)c(O)cc2[C@@H](c2ccccc2)C1`, the outcome was “inactive”. In the case of `NCCC1CCCC(CCN)N1` (stereo not given), the outcome was “inactive”. With `Oc1cc(O)c2c(c1)O[C@H](c1ccc(O)c(O)c1)[C@@H](O)C2` the outcome was “inactive”. For `Nc1nc2c(cnn2CCc2ccccc2)c2nc(-c3ccco3)nn12`, the outcome was “inactive”. For `COc1cc(C(O)CO)ccc1O` (stereo not given), the outcome was “inactive”. In the case of `CCCCCCC/C=C\CCCCCCCCC(=O)O`, the outcome was “inactive”. In the case of `Cc1ccc([N+](=O)[O-])cc1S(=O)(=O)N(C)C`, the outcome was “inactive”. With `CN1CCCC1CCOC(C)(c1ccccc1)c1ccc(Cl)cc1` (stereo not given) the outcome was “inactive”. For `CNc1cc(NS(=O)(=O)c2ccc(N)cc2)nc(NC)n1`, the outcome was “inactive”. With `Nc1ncnc2c1ncn2C1CCCC1` the outcome was “inactive”. In the case of `COc1cc(/C=C(\C#N)C(=O)Nc2nnc(C(F)(F)F)s2)ccc1OCc1ccc(C(F)(F)F)cc1C(F)(F)F`, the outcome was “inactive”. In the case of `C[C@H]1CC2C3CCC4=CC(=O)C=C[C@]4(C)[C@@]3(Cl)[C@@H](O)C[C@]2(C)[C@@]1(O)C(=O)CO` (stereo not given in full), the outcome was “inactive”. With `CCC1(O)CC2CN(CCc3c([nH]c4ccccc34)[C@@](C(=O)OC)(c3cc4c(cc3OC)N(C=O)C3[C@]45CCN4CC=C[C@@](CC)([C@@H](OC(C)=O)[C@]3(O)C(=O)OC)[C@H]45)C2)C1` (stereo not given in full) the outcome was “inactive”. With `O[Si](CCCN1CCCCC1)(c1ccc(F)cc1)C1CCCCC1` (stereo not given) the outcome was “inactive”. For `Nc1ccc(CCNc2ncnc3c2ncn3C2OC(CO)C(O)C2O)cc1` (stereo not given), the outcome was “inactive”. With `CC(C)[C@@H]1CC[C@@H](C)C[C@@H]1P(=O)(c1ccccc1)c1ccccc1` the outcome was “inactive”. In the case of `C/C(=C\c1ccc(C(=O)O)cc1)c1ccc2c(c1)C(C)(C)CCC2(C)C`, the outcome was “inactive”. In the case of `Nn1nnc2ccccc21`, the outcome was “inactive”. In the case of `N#C/C(=C\c1ccc(O)c(O)c1)C(=O)NCCCNC(=O)/C(C#N)=C/c1ccc(O)c(O)c1`, the outcome was “inactive”. With `O=C(O)C1=CCNCC1` the outcome was “inactive”. For `CC(=O)O[C@H]1CC2(C)[C@@H](C[C@@H](O)[C@H]3[C@@]4(C)CC[C@@H](O)[C@@H](C)[C@@H]4CC[C@@]32C)C1=C(CCC=C(C)C)C(=O)O` (stereo not given in full), the outcome was “inactive”. With `Nc1ccc(N2C(=O)c3ccccc3C2=O)c(Cl)c1` the outcome was “inactive”. With `COCc1nc2c([nH]1)c(=O)n(C)c(=O)n2CC(C)C` the outcome was “inactive”. For `Nc1nc2ccc(Cl)cc2c2nc(-c3ccco3)nn12`, the outcome was “inactive”. With `C=C1C[C@@]23CC[C@H]4[C@@](C)(CCC[C@@]4(C)C(=O)OC4OC(CO)C(O)C(O)C4O)[C@@H]2CC[C@]1(OC1OC(CO)C(O)C(O)C1OC1OC(CO)C(O)C(O)C1O)C3` (stereo not given in full) the outcome was “inactive”. For `O=C1NC(=O)c2cc(Nc3ccccc3)c(Nc3ccccc3)cc21`, the outcome was “inactive”. For `O=c1cc(-c2ccccc2)[nH]c2nc(Cl)ccc12`, the outcome was “inactive”. In the case of `CC#CCOC(=O)c1c(C)nc2sc3c(c2c1N)CCC(O)C3` (stereo not given), the outcome was “inactive”. With `C=C1C(=O)O[C@@H]2[C@H]3O[C@]3(C)CCC=C(C)CC[C@@H]12` the outcome was “inactive”. In the case of `O=[N+]([O-])c1cccc2cn[nH]c12`, the outcome was “inactive”. In the case of `CCN(CC)CCOC(=O)c1cc(Cl)c(N)cc1OC`, the outcome was “inactive”. With `C=C1C[C@@]23CC[C@H]4[C@@](C)(CCC[C@@]4(C)C(=O)O)[C@@H]2CC[C@]1(O)C3` the outcome was “inactive”. For `NCCCNCCCCNCCCN`, the outcome was “inactive”. For `NC(Cc1cccc(-c2ccccc2CP(=O)(O)O)c1)C(=O)O` (stereo not given), the outcome was “inactive”. With `CC(=O)N[C@@H](Cc1c[nH]c2ccccc12)C(=O)OCc1cc(C(F)(F)F)cc(C(F)(F)F)c1` the outcome was “inactive”. For `C[C@](Cc1ccc(O)c(O)c1)(NN)C(=O)O`, the outcome was “inactive”. With `CNCCc1cnc(CCC(c2ccccc2)c2ccccc2)[nH]1` the outcome was “inactive”. In the case of `COc1ccc(CCN(C)CCc2ccc(OC)c(OC)c2)cc1OC`, the outcome was “inactive”. For `NC1CONC1=O` (stereo not given), the outcome was “inactive”. With `C#CC(N)CCC(=O)O` (stereo not given) the outcome was “inactive”.
